According to PubChem BioAssay AID2685 (National Center for Advancing Translational Sciences (NCATS), 2010):
Screen size: about 320,000 compounds; about 2,100 (0.66%) were called active. Inconclusive results (about 53%) are left out. The call rests on the fitted dose curve; in most records, active means well fitted inhibition curve with a large enough effect in the signal ratio, with a control signal flat (not every such curve was filed as active); inconclusive means small, poorly fitted or top-dose-only effect, or effect the other way, or a change in a side signal; inactive means flat fitted curve, though single readings scatter; the % refers to the signal ratio. The full list was thinned out, with actives kept by preference.

assay: qHTS Assay for Lipid Storage Modulators in Drosophila S3 Cells; settings: BODIPY lipid droplet fluorescence, 18-24 h, cells fed with added oleic acid; cell number change: measured here: cell count max response; series mostly up to 46.1 µM; lipid storage change, negative = inhibition: at the top concentration;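 on cell number change: cells counted by Cell Tracker Red CMTPX staining in the red channel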; on lipid storage change, negative = inhibition: on the % scale 0 is the no-effect control and ±100 the full control effect
Method in brief: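 Laser-scanning cytometry quantifies lipid droplet accumulation (500–530 nm total intensity; droplet/cell object ratio) in oleic acid-fed (400 uM added) Drosophila S3 cells treated with a concentration series. 20 uM Triacsin C defined 100% inhibition.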
Potency means the concentration at half of the fitted maximal effect.

SMILES | lipid storage change, negative = inhibition | cell number change | Potency | outcome
CCOC(=O)C(NC(=O)CC)(Nc1ccc(S(N)(=O)=O)cc1)C(F)(F)F (stereo not given) | -9.17% (inactive) | 9.23% | – | –
Cc1cc(C)c(S(=O)(=O)N2CCN(C(=O)c3c(C)noc3C)CC2)c(C)c1 | – | -0.389% | – | inactive
O=C(NNc1nc2c(F)cccc2s1)C1COc2ccccc2O1 (stereo not given) | – | – | – | inactive
CC(CNC(=O)c1cc(Cl)ccc1[N+](=O)[O-])NC(=O)c1cc(Cl)ccc1[N+](=O)[O-] (stereo not given) | -13.7% (inactive) | -7.89% | – | –
C/C(=N\NC(=O)c1ccn(C)n1)c1ccc(NC(=O)C2CCC2)cc1 | – | -21.2% | 13 µM (active) | –
NC(=O)C1CCN(c2ccc(C(F)(F)F)cc2[N+](=O)[O-])CC1 | – | – | – | inactive
CCCCSc1nnc([C@@H]2CCCN2C(=O)OC(C)(C)C)o1 | 11.2% (inactive) | -21.2% | – | –
CC(NS(=O)(=O)c1ccc(OCC(=O)NCc2cccnc2)cc1)c1ccccc1 (stereo not given) | – | -6.31% | 0.651 µM (active) | –
CCOC(=O)C(=NC(C)CC)NNc1cccc(C(F)(F)F)c1 (stereo not given) | -2.64% (inactive) | 0.302% | – | –
S=c1[nH]nc(CN2CCCCC2)n1Cc1ccccc1 | 17.3% (inactive) | -2.92% | – | –
CCC1CCCCN1CCCNC(=O)c1ccc(/C=C2/Sc3ccccc3NC2=O)cc1 (stereo not given) | – | -7.79% | 5.17 µM (active) | –
COc1ccc(-c2csc(NC(=O)c3cccc(N4C(=O)CCC4=O)c3)n2)cc1OC | -8.17% (inactive) | 19.9% | – | –
O=C1NN(c2ccc(Cl)c(Cl)c2)C(=O)/C1=C/c1cccc(OC(=O)c2cccs2)c1 | – | -11.7% | 23.1 µM (active) | –
Cc1ccccc1CSc1nnc(NC(=O)Cc2cccs2)s1 | 18.3% (inactive) | 0.934% | – | –
CC(C)n1nc(C(=O)Nc2cccc(S(=O)(=O)NCc3ccco3)c2)c2ccccc2c1=O | – | -6.04% | – | inactive
Cc1csc(NC(=O)CSC2=NS(=O)(=O)c3cc(F)ccc3N2)n1 | 27.8% [at 0.0737 µM] (inactive) | – | – | –
CCOC(=O)c1nn(-c2ccc(Cl)cc2Cl)c(=N)c(C#N)c1C | – | 4.21% | 18.4 µM (active) | –
Cc1ccsc1C(=O)NCCc1nnc2ccccn12 | -1.6% (inactive) | 18.3% | – | –
O=C(Nc1ccc(Oc2ncnc3cc(Cl)ccc23)nc1)Nc1cccc(C(F)(F)F)c1 | -3.18% (inactive) | -3.74% | – | –
CC(C)C(NS(=O)(=O)c1ccc2c3c(cccc13)C(=O)N2)C(=O)O (stereo not given) | 6.99% (inactive) | 15.8% | – | –
COc1ccc(-c2cc3cc(C(=O)O)ccn3c2C(=O)c2ccccc2)cc1 | -4.15% (inactive) | 2.31% | – | –
O=C(Cn1cnc([N+](=O)[O-])n1)NCCO | -0.893% (inactive) | 0.588% | – | –
CN1CCN(c2ccc(NC(=O)c3ccc(-c4cccc([N+](=O)[O-])c4)o3)cc2)CC1 | 17.2% (inactive) | 17.7% | – | –
COc1ccc(N(CC(=O)NCc2ccc3c(c2)OCO3)C(=O)c2csnn2)cc1 | – | -14.1% | 1.16 µM (active) | –

SMILES | lipid storage change, negative = inhibition | cell number change | Potency | outcome
Cc1cc(=O)oc2cc(Oc3ccc(C(N)=O)cc3[N+](=O)[O-])ccc12 | 0.639% (inactive) | 5.31% | – | –
CC(C)CNC(=O)C(=O)Nc1cc2c3c(c1)CCC(=O)N3CCC2 | – | – | – | inactive
Cn1c(CCNC(=O)c2ccc(Cl)cc2)n[nH]c1=S | -23.5% (inactive) | -13.4% | – | –
Cc1ccc(S(=O)(=O)CNC(=O)c2ccccc2)cc1 | 22.6% (inactive) | 10% | – | –
CSC1=NC(NCCCO)c2c(sc3c2CC(C)(C)OC3)N1 (stereo not given) | 21.6% (inactive) | -5.44% | – | –
COc1ccc(CNC(=O)CN(Cc2ccc(Cl)cc2)S(=O)(=O)c2ccccc2)cc1 | – | 26.1% | 20.6 µM (active) | –
Cc1nn2c(=O)cc(COC(=O)c3ccc(NC(=O)C(C)(C)C)cc3)nc2s1 | – | 7.59% | 3.66 µM (active) | –
N#Cc1ccc(OCC(=O)Nc2nc(-c3cccnc3)cs2)cc1 | 12.5% (inactive) | -1.13% | – | –
O=C(OCc1nnc(-c2ccccc2)o1)c1cc(S(=O)(=O)N2CCOCC2)ccc1F | 14.7% (inactive) | -16.6% | – | –
CCCCC(CC)CNC(=O)C(Cc1ccccc1)NS(=O)(=O)c1ccc2c(c1)CCC(=O)N2 (stereo not given) | 0.0744% (inactive) | 9.41% | – | –
COc1ccc(S(=O)(=O)Oc2cccc(C(=S)N3CCOCC3)c2)cc1 | – | -15.5% | – | inactive
CCOc1cc(/C=N/NC(=O)c2ccncc2)ccc1OC(=O)c1ccccc1 | – | -17.2% | 12.6 µM (active) | –
O=C(Nc1cc(S(=O)(=O)N2CCOCC2)ccc1O)c1ccco1 | -7.19% (inactive) | -13.8% | – | –
CS(=O)(=O)c1ccc2nc(NC(=O)c3cccc(Cl)c3)sc2c1 | 18.2% (inactive) | 5.93% | – | –
COc1ccc(-c2nc(CSCC(=O)N3CCC(C(N)=O)CC3)c(C)o2)cc1OC | 14.4% (inactive) | -1.8% | – | –
O=C(NCc1ccc2c(c1)OCO2)c1nc(S(=O)(=O)Cc2ccccc2)ncc1Cl | – | – | – | inactive
O=C(CSc1ncn[nH]1)N1CCN(S(=O)(=O)c2ccccc2)CC1 | 4.24% (inactive) | 11.4% | – | –
CCCN(CCC)Cc1c(C(=O)N/N=C/c2ccco2)nnn1-c1nonc1N | 4.78% (inactive) | 1.25% | – | –
COc1cc(/C=C2\C(=O)N(C)C(=S)N2C)ccc1O | 2.76% (inactive) | -9.16% | – | –
COc1cc(/C=C2\SC(N3CCc4ccccc4C3)=NC2=O)cc(OC)c1OC | 23.5% (inactive) | 4.12% | – | –
COc1ccc(-c2cc(=O)oc3c(C)c(OCC(=O)N(C)C)ccc23)cc1 | – | – | – | inactive
Cc1ccc(N2CCN(S(=O)(=O)c3ccc4c(c3)n(C)c(=O)c(=O)n4C)CC2C)cc1 (stereo not given) | -1.8% (inactive) | 9.1% | – | –
O=C(NC1CCCCC1)C1CCN(C(=O)c2ccccc2Cl)CC1 | -5% (inactive) | -4.35% | – | –
Cc1ccc(CSc2nnc([C@@H]3CCCN3C(=O)OC(C)(C)C)o2)cc1 | 3.95% (inactive) | 17.7% | – | –
